# Data taken from the supplement of paper PMC8728848.
# The sample as a whole holds a higher share of the strongest signals than the screen did.
# B1: Clec12b (Mus musculus), Q149M0 (protein)
# chain: MSDEVTYATLMLQDSARVRGNQDGNNLRKEGHPAQSSLWRGAALSLMTLCLVLVTGLVTLATMFLQVSNDINSDSEKLSQLQKSIHPQQDNLSESLNSSRKSLTEESLQSQISALLERQEQMATKLCKEFLIHASDHKCNPCPKTWQWYGNSCYYFSINEEKSWSDSRKDCIDKNATLVKIDSTEERDLLQSQLSLTFSFFWLGLSWNSSGRNWLWEDGSFPPPTLFSDKELASFNGSRDCAYFERGNIYASRCSAEIPWICEKTASLVKTEDLD
# Legend:
# Test in all cases: glycan array binding signal (z-score within array); higher = stronger binding
# Conditions in all cases: glycan notation: IUPAC condensed, linker removed
# Gal(b1-6)Gal = target: Gal(b1-6)Gal
# How it was run: (§1)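 The binding signal is a Z-score computed within each array and averaged over linkers. Arrays of the same protein sequence at different concentrations or buffers were also averaged together. Data originate from 3228 arrays in the Consortium for Functional Glycomics database, kept only where the protein sequence was available.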
# Gal6S(b1-4)Glc6S = target: Gal6S(b1-4)Glc6S
# How it was run: as §1
# GalNAc(b1-3)GalNAc = target: GalNAc(b1-3)GalNAc
# How it was run: as §1
# GalNAc(b1-4)GlcNAc = target: GalNAc(b1-4)GlcNAc
# How it was run: as §1
# GalNAc(b1-6)GalNAc = target: GalNAc(b1-6)GalNAc
# How it was run: as §1
# GalNAc3S(b1-4)GlcNAc = target: GalNAc3S(b1-4)GlcNAc
# How it was run: as §1
# Glc(b1-6)Glc = target: Glc(b1-6)Glc
# How it was run: as §1
# GlcA(b1-3)GlcNAc = target: GlcA(b1-3)GlcNAc
# How it was run: as §1
# GlcNAc(b1-3)Gal = target: GlcNAc(b1-3)Gal
# How it was run: as §1
# GlcNAc(b1-3)Gal(b1-4)Glc = target: GlcNAc(b1-3)Gal(b1-4)Glc
# How it was run: as §1
# [1] = target: GlcNAc(b1-3)Gal(b1-4)GlcNAc(b1-3)Gal(b1-4)GlcNAc(b1-2)Man(a1-3)[GlcNAc(b1-3)Gal(b1-4)GlcNAc(b1-3)Gal(b1-4)GlcNAc(b1-2)Man(a1-6)]Man(b1-4)GlcNAc(b1-4)GlcNAc
# How it was run: as §1
# [2] = target: GlcNAc(b1-3)[GlcNAc(b1-4)][GlcNAc(b1-6)]GlcNAc
# How it was run: as §1
# [3] = target: Man(a1-2)Man(a1-6)[Man(a1-3)]Man(a1-6)[Man(a1-2)Man(a1-2)Man(a1-3)]Man
# How it was run: as §1
# [4] = target: Man(a1-2)Man(a1-6)[Man(a1-3)]Man(a1-6)[Man(a1-2)Man(a1-2)Man(a1-3)]Man(b1-4)GlcNAc(b1-4)GlcNAc
# How it was run: as §1
# Neu5Ac(a2-3)Gal = target: Neu5Ac(a2-3)Gal
# How it was run: as §1
# [5] = target: Neu5Ac(a2-3)Gal(b1-3)GalNAc(b1-3)Gal(a1-4)Gal(b1-4)Glc
# How it was run: as §1
# [6] = target: Neu5Ac(a2-3)Gal(b1-3)GlcNAc(b1-2)Man(a1-3)[GlcNAc(b1-4)][Neu5Ac(a2-3)Gal(b1-3)GlcNAc(b1-2)Man(a1-6)]Man(b1-4)GlcNAc(b1-4)GlcNAc
# How it was run: as §1
# [7] = target: Neu5Ac(a2-3)Gal(b1-4)GlcNAc(b1-2)Man(a1-3)[Neu5Ac(a2-3)Gal(b1-4)GlcNAc(b1-2)Man(a1-6)]Man(b1-4)GlcNAc(b1-4)GlcNAc
# How it was run: as §1
# [8] = target: Neu5Ac(a2-3)Gal(b1-4)GlcNAc(b1-2)Man(a1-3)[Neu5Ac(a2-3)Gal(b1-4)GlcNAc(b1-2)Man(a1-6)]Man(b1-4)GlcNAc(b1-4)[Fuc(a1-6)]GlcNAc
# How it was run: as §1
# [9] = target: Neu5Ac(a2-3)Gal(b1-4)GlcNAc(b1-3)Gal(b1-4)GlcNAc(b1-3)[Neu5Ac(a2-3)Gal(b1-4)GlcNAc(b1-3)Gal(b1-4)GlcNAc(b1-6)]GalNAc
# How it was run: as §1
# [10] = target: Neu5Ac(a2-3)Gal(b1-4)GlcNAc(b1-3)Gal(b1-4)GlcNAc(b1-6)[Gal(b1-3)]GalNAc
# How it was run: as §1
# [11] = target: Neu5Ac(a2-3)Gal(b1-4)[Fuc(a1-3)]GlcNAc(b1-6)[Gal(b1-3)]GalNAc
# How it was run: as §1
# [12] = target: Neu5Ac(a2-3)Gal6S(b1-4)GlcNAc
# How it was run: as §1
# [13] = target: Neu5Ac(a2-3)[GalNAc(b1-4)]Gal(b1-4)GlcNAc
# How it was run: as §1
# [14] = target: Neu5Ac(a2-6)Gal(b1-4)GlcNAc(b1-2)Man(a1-3)[GlcNAc(b1-2)Man(a1-6)]Man(b1-4)GlcNAc(b1-4)GlcNAc
# How it was run: as §1
# [15] = target: Neu5Ac(a2-6)Gal(b1-4)GlcNAc(b1-3)Gal(b1-4)GlcNAc(b1-3)Gal(b1-4)GlcNAc
# How it was run: as §1
# [16] = target: Neu5Ac(a2-6)Gal(b1-4)GlcNAc(b1-3)Gal(b1-4)GlcNAc(b1-3)[Neu5Ac(a2-6)Gal(b1-4)GlcNAc(b1-3)Gal(b1-4)GlcNAc(b1-6)]GalNAc
# How it was run: as §1
# [17] = target: Neu5Ac(a2-6)Gal(b1-4)GlcNAc6S
# How it was run: as §1
# [18] = target: Neu5Ac(a2-6)GalNAc(b1-4)GlcNAc
# How it was run: as §1
# [19] = target: Neu5Ac(a2-6)GalNAc(b1-4)GlcNAc6S
# How it was run: as §1
# [20] = target: Neu5Ac(a2-8)Neu5Gc(a2-3)Gal(b1-4)GlcNAc
# How it was run: as §1
binder,measurement,setting,value
B1,glycan array binding signal (z-score),Gal(b1-6)Gal,-0.5
same,glycan array binding signal (z-score),Gal6S(b1-4)Glc6S,1.24
same,glycan array binding signal (z-score),GalNAc(b1-3)GalNAc,-0.125
same,glycan array binding signal (z-score),GalNAc(b1-4)GlcNAc,0.301
same,glycan array binding signal (z-score),GalNAc(b1-6)GalNAc,1.14
same,glycan array binding signal (z-score),GalNAc3S(b1-4)GlcNAc,-0.691
same,glycan array binding signal (z-score),Glc(b1-6)Glc,-0.441
same,glycan array binding signal (z-score),GlcA(b1-3)GlcNAc,-0.05
same,glycan array binding signal (z-score),GlcNAc(b1-3)Gal,-0.39
same,glycan array binding signal (z-score),GlcNAc(b1-3)Gal(b1-4)Glc,2.54
same,glycan array binding signal (z-score),[1],-0.27
same,glycan array binding signal (z-score),[2],-0.245
same,glycan array binding signal (z-score),[3],-0.526
same,glycan array binding signal (z-score),[4],-0.428
same,glycan array binding signal (z-score),Neu5Ac(a2-3)Gal,-0.719
same,glycan array binding signal (z-score),[5],-0.593
same,glycan array binding signal (z-score),[6],-0.101
same,glycan array binding signal (z-score),[7],-0.716
same,glycan array binding signal (z-score),[8],11.9
same,glycan array binding signal (z-score),[9],-0.513
same,glycan array binding signal (z-score),[10],-0.721
same,glycan array binding signal (z-score),[11],2.54
same,glycan array binding signal (z-score),[12],-0.451
same,glycan array binding signal (z-score),[13],-0.538
same,glycan array binding signal (z-score),[14],-0.701
same,glycan array binding signal (z-score),[15],-0.719
same,glycan array binding signal (z-score),[16],-0.419
same,glycan array binding signal (z-score),[17],0.459
same,glycan array binding signal (z-score),[18],-0.692
same,glycan array binding signal (z-score),[19],-0.524
same,glycan array binding signal (z-score),[20],-0.719
